{"source": "PubChem BioAssay AID540364", "about": "(The Scripps Research Institute Molecular Screening Center, 2011)", "note": "The campaign covered roughly 360,000 compounds. About 2,000 (0.56%) were called active.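 The calls were made as follows: active = activation above the average of all compounds screened plus 3 SD, cutoff fixed separately per campaign (cut at about 7.5% in these data); inactive = the rest.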 What follows is part of a selection rich in actives, with near analogues and random picks from the rest.", "data": [{"assay": "FXN promoter activators, primary screen, cell-based, luciferase luminescence, HEK293 lucGAA850 (AID 540364);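 also: 0% = DMSO wells and 100% = 10 µM SAHA wells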", "conditions": "HEK293 lucGAA850 FXN promoter luciferase reporter, 24 h; at 6 µM; stronger effect = higher value; percent of 10 µM SAHA response", "values": [{"smiles": "CCc1ccc(N(CC(=O)NCc2cccnc2)S(=O)(=O)c2ccccc2)cc1", "activation": "-0.07% (inactive)"}, {"smiles": "COc1ccc(-c2cc(C(=O)N(C)Cc3ccc(OC)c(OC)c3OC)c3ccccc3n2)cc1OC", "activation": "-6.82% (inactive)"}, {"smiles": "Cc1c(NC(=O)CSc2cccc3cccnc23)c(=O)n(-c2ccccc2)n1C", "activation": "2.68% (inactive)"}, {"smiles": "Cc1nc(-c2ccc(F)cc2)c(CC(=O)Nc2cc(S(=O)(=O)N3CCCCC3)ccc2C)s1", "activation": "18.7% (active)"}, {"smiles": "Clc1ccc(-c2nnc(-c3ccccc3)nc2N2CCSCC2)cc1", "activation": "-1.26% (inactive)"}, {"smiles": "O=C(N/N=C/c1ccco1)c1ccc(NC(=O)C2CC2)cc1", "activation": "1.23% (inactive)"}, {"smiles": "CCOc1ccc2[nH]c(=O)c(CN(Cc3nnnn3CCc3ccccc3)CC3CCCO3)cc2c1", "note": "(stereo not drawn)", "activation": "1.4% (inactive)"}, {"smiles": "CCN1CCN(c2nc(Nc3cccc(F)c3)nc(N)c2[N+](=O)[O-])CC1", "activation": "3.12% (inactive)"}, {"smiles": "COc1ccc(NC(=O)CSc2nc(SC)ns2)c(OC)c1", "activation": "7.6% (active)"}, {"smiles": "Cc1ccc(CNC(=O)Nc2nnc([C@H]3C[C@H](O)[C@@H](CO)O3)s2)cc1", "activation": "0.3% (inactive)"}, {"smiles": "OC(c1ccc(Cl)c(F)c1)c1ncc(-c2ccccc2Cl)[nH]1", "note": "(stereo not drawn)", "activation": "0.22% (inactive)"}, {"smiles": "O=C(c1cc(-c2ccc(Cl)cc2)on1)N1CCN(c2ccccc2)CC1", "activation": "3.73% (inactive)"}, {"smiles": "CC1CCc2c(sc3nc4n(c(=O)c23)CCS4)C1", "note": "(stereo not drawn)", "activation": "3.94% (inactive)"}, {"smiles": "COC(=O)CCc1sc(Nc2ccc(Br)cc2)nc1-c1ccc(OC)cc1", "activation": "2.66% (inactive)"}, {"smiles": "COc1ccc(-c2csc(Nc3ccc(O)cc3)n2)cc1", "activation": "8.06% (active)"}, {"smiles": "COc1ccc(S(=O)(=O)N(C)C)cc1NC(=O)CSc1ncccn1", "activation": "2.15% (inactive)"}, {"smiles": "COc1ccc(N(CC(=O)N2CCCCCC2)S(=O)(=O)c2ccccc2)cc1", "activation": "-0.03% (inactive)"}, {"smiles": "Cc1ccc(-c2nc3ccccc3[nH]c2=O)cc1", "activation": "8.59% (active)"}, {"smiles": "CCN(C[C@H]1N[C@@](Cc2ccccc2)(C(=O)OC)[C@H]2C(=O)N(Cc3ccccc3)C(=O)[C@@H]12)C(=O)c1ccc(C)cc1", "activation": "-1.78% (inactive)"}, {"smiles": "CCC(=O)Nc1ccc2c(c1)nc(CCN1CCN(c3ccccn3)CC1)n2C", "activation": "1.46% (inactive)"}, {"smiles": "CCN(C[C@H]1N[C@@](CC)(C(=O)OC)[C@H]2C(=O)N(Cc3ccccc3)C(=O)[C@@H]12)S(=O)(=O)c1ccccc1", "activation": "3.23% (inactive)"}, {"smiles": "Cc1ccc(NC(=O)C(CC(=O)O)C2CCCO2)c(C)c1", "note": "(stereo not drawn)", "activation": "0.8% (inactive)"}, {"smiles": "COC(=O)CNC(=O)c1ccccc1[N+](=O)[O-]", "activation": "1.03% (inactive)"}, {"smiles": "COc1cc(/C=N/Nc2nc3ccccc3s2)ccc1O", "activation": "8.92% (active)"}, {"smiles": "COc1cccc(Nc2nc(N)c([N+](=O)[O-])c(NCc3ccco3)n2)c1", "activation": "12.7% (active)"}, {"smiles": "O=S(=O)(Nc1ccc2nc(-c3ccco3)[nH]c2c1)c1ccccc1", "activation": "2.98% (inactive)"}, {"smiles": "Cc1ccc(S(=O)(=O)N(CCc2ccccc2)c2ccc3c(c2)C2CC3CCN2C(=O)OCc2ccccc2)cc1", "note": "(stereo not drawn)", "activation": "0.17% (inactive)"}, {"smiles": "C#CC(C)(C)NC(=O)CSc1nc2c(c(=O)n(C)c(=O)n2C)n1CCCC", "activation": "0.86% (inactive)"}, {"smiles": "c1ccc2c(c1)OCC(c1nn3cnnc3s1)O2", "note": "(stereo not drawn)", "activation": "3.93% (inactive)"}, {"smiles": "CC1CN(Cc2ccco2)C(=S)N(c2ccccc2)C1=O", "note": "(stereo not drawn)", "activation": "2.7% (inactive)"}, {"smiles": "CCC1C(=O)c2ccccc2N(C)C1=O", "note": "(stereo not drawn)", "activation": "0.11% (inactive)"}, {"smiles": "CNc1nc(Nc2ccc(C)c(Cl)c2)nc(N)c1[N+](=O)[O-]", "activation": "17.5% (active)"}, {"smiles": "CNC(=O)c1cccc2nc3ccccc3nc12", "activation": "3.97% (inactive)"}, {"smiles": "COc1cc(OC)cc(-c2c(-c3cccs3)c3cc(-c4ccc(OC)cc4F)ccc3n2C)c1", "activation": "0.9% (inactive)"}, {"smiles": "Cc1cccc(C(=O)Nc2ccccc2C(=O)NCc2cccnc2)c1", "activation": "0.13% (inactive)"}, {"smiles": "CC1(C(=O)NCc2ccc3c(c2)OCO3)CCN1C(=O)Cc1cccc2ccccc12", "note": "(stereo not drawn)", "activation": "0.09% (inactive)"}, {"smiles": "Cc1noc(C)c1-c1ccc(C(=O)NCc2ccncc2)c2occc12", "activation": "3.59% (inactive)"}, {"smiles": "O=C(O)c1ccccc1-c1cccc2nncn12", "activation": "0.6% (inactive)"}, {"smiles": "Cc1cc(C(=O)N/N=C\\C(Br)=C\\c2ccccc2)c(C)o1", "activation": "11.4% (active)"}, {"smiles": "O=C(NCc1ccccc1)C(c1cccnc1)N(C(=O)c1csnn1)c1ccc(F)cc1", "note": "(stereo not drawn)", "activation": "-0.33% (inactive)"}, {"smiles": "N#CC1=C(SCc2ccc(C#N)cc2)N=C(N)C(c2nc(-c3ccccc3)cs2)C12CCCCC2", "note": "(stereo not drawn)", "activation": "9.79% (active)"}, {"smiles": "CC(C)(C)c1ccc(C(=O)NCc2ccco2)cc1", "activation": "8.75% (active)"}, {"smiles": "Cc1cc(=O)oc(C)c1C(=O)NCc1ccc(F)cc1", "activation": "14% (active)"}, {"smiles": "CCCCc1ccc(NC(=S)N2CCCC(CO)C2)cc1", "note": "(stereo not drawn)", "activation": "9.18% (active)"}, {"smiles": "COc1ccc2c(c1)C(=C(C#N)C#N)C(=O)N2CCc1ccccc1", "activation": "1.6% (inactive)"}, {"smiles": "Cc1ccc(Sc2cc(C(=O)c3ccccc3C(=O)O)ccc2[N+](=O)[O-])cc1", "activation": "0.3% (inactive)"}, {"smiles": "Cc1ccc(O/C=C2\\OC(=O)c3ccccc32)cc1", "activation": "-0.57% (inactive)"}, {"smiles": "CNC(=O)c1ccc(CN(C)C(=O)c2cc(C3CC3)nc3c2cnn3C(C)C)cc1", "activation": "1.69% (inactive)"}, {"smiles": "CCc1nnc(NC(=O)CSc2nnnn2-c2cccc(C(C)=O)c2)s1", "activation": "0.27% (inactive)"}, {"smiles": "O=C1C=C(c2ccnc3cc(Cl)ccc23)C[C@@H](c2ccc3c(c2)OCO3)C1", "activation": "-1.07% (inactive)"}, {"smiles": "CCCc1c(C(=O)O)cnn1-c1ccc(Cl)cc1", "activation": "-0.1% (inactive)"}, {"smiles": "O=C(CCC(=O)Nc1ccccc1)N/N=C/c1ccccc1F", "activation": "0.15% (inactive)"}, {"smiles": "Cc1ccc(-n2nc(N)c3c(=O)oc(N(C)C)nc32)cc1", "activation": "-0.82% (inactive)"}, {"smiles": "COc1cccc(OC)c1C(=O)Nc1ccc(Cc2ccncc2)cc1", "activation": "3.03% (inactive)"}, {"smiles": "O=C(NC1CCCCC1)c1cc(C2CC2)on1", "activation": "2.15% (inactive)"}, {"smiles": "CC(C)c1cc(C(=O)N/N=C/C(Br)=C/c2ccccc2)n[nH]1", "activation": "9.41% (active)"}, {"smiles": "COc1ccc(OC)c(S(=O)(=O)N(C)CC(=O)N2CCN(c3ccccc3)CC2)c1", "activation": "-1.26% (inactive)"}, {"smiles": "COc1cc(Cn2c3ccc(NC(=O)CC(C)c4ccccc4)cc3c(=O)n2C)ccc1F", "note": "(stereo not drawn)", "activation": "-0.13% (inactive)"}]}]}
